# Sampled rows, rich in hits. Any-hit rate of the full collection: about 2.4%.
# D2 ag-1: Beta-Arrestin HTS for Positive Allosteric Modulators of the Human D2 Dopamine Receptor: Agonists; D(2) dopamine receptor (Homo sapiens), P14416; DiscoveRx PathHunter D2 beta-arrestin, luminescence, 90 min; 100% = 57 uM dopamine signal; activation, % (concentration not given with the values); 360,000 tested, 0.084% active; AID 624465, 2012; in the data active = activation above about 40%
#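 Agonist mode: compounds alone added to overnight-plated D2 PathHunter cells for 90 min at 37 C, with 57 uM final dopamine (EC100) defining full response. Beta-arrestin recruitment detected by chemiluminescent reagent, read after 1 h at ambient temperature.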
# B2AR arrestin: qHTS assay of beta-arrestin-biased ligands of beta2-adrenergic receptor. AID 492947, 2010. beta-arrestin recruitment to beta2AR, cell-based reporter. 330,000 tested, 0.02% active. Potency, µM (series often up to 46.1 µM), most hits filed as activators. Beta-2 adrenergic receptor (Homo sapiens), P07550; active = well fitted activation curve with a large enough effect; note: nearly all actives have a fitted effect of over 65% in size
# Target sequence (P07550 whole entry, looked up): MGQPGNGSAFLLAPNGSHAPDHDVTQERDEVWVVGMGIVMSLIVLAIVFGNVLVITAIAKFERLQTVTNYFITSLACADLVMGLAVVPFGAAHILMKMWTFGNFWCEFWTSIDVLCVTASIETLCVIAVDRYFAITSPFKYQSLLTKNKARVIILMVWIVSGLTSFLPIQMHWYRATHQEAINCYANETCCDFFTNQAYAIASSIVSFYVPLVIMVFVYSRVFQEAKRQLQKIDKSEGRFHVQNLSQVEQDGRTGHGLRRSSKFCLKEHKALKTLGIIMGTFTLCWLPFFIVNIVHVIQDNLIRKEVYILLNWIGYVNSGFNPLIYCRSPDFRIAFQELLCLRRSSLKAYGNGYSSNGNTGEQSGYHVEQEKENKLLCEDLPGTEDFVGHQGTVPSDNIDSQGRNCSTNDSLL
# D2 ag-2: HTS Assay for Allosteric Agonists of the Human D2 Dopamine Receptor: Primary Screen for Agonists; 340,000 tested, 0.53% active; HEK293 T-REx D2 cells, calcium flux agonist mode; AID 485358, 2010; activation, % at 2 µM; D(2) dopamine receptor (Homo sapiens), P14416;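 active = activation over 3 SD above normal in the single-dose calcium agonist read, cut at about 30% in these data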
#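 HEK293 Trex D2 cells, tetracycline-induced, o/n 30 C 5% CO2; no-wash Ca dye, RT 30–90 min; 10-cycle baseline, 23 nl cpd added, kinetic Ca read 180 s; agonist hits = positive Ca response.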
# D2 PAM-1: Beta-Arrestin HTS for Positive Allosteric Modulators of the Human D2 Dopamine Receptor: Potentiators. 360,000 tested, 0.23% active. D(2) dopamine receptor (Homo sapiens), P14416. potentiation, % (concentration not given with the values). DiscoveRx D2 beta-arrestin cells, luminescence, 90 min; 100% = 57 uM dopamine signal; in the data active = potentiation above about 50%
#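 PathHunter beta-arrestin assay in DiscoveRx D2 cells. Compounds were added with an EC20 of dopamine (50 nM final) for 90 min at 37 deg C. Luminescence was read 1 h after detection reagent, with 57 uM dopamine as the EC100 control.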
# D2 PAM-2: HTS Assay for Positive Allosteric Modulators of the Human D2 Dopamine Receptor: Primary Screen for Potentiators; HEK293 T-REx D2, calcium flux, EC20 dopamine potentiation; potentiation, % at 10 µM; 340,000 tested, 0.34% active;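 active = potentiation over 3 SD above the plate norm, cut at about 30% in these data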
#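 Tetracycline-induced Hek293 Trex D2 cells, force-coupled to calcium, loaded with no-wash calcium dye. Compound added with 180 s kinetic read for agonism, then EC20 dopamine and a further 180 s read for potentiation.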
# D2 antagonist: HTS Assay for Allosteric Antagonists of the Human D2 Dopamine Receptor: Primary Screen for Antagonists; D(2) dopamine receptor (Homo sapiens), P14416; HEK293 TREx D2 cells, calcium flux, dopamine EC80; inhibition, % at 10 µM; 340,000 tested, 2% active; AID 485344, 2010; in the data active = inhibition above about 30%; inactive = below that, where a call was filed
#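 Compounds are added to dye-loaded, induced HEK293 T-REx cells coupled to calcium release via D2; after a 3 min kinetic read an EC80 dopamine stimulus is given and fluorescence is recorded for 3 more min.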
# Numbers stand for hits; n = inactive; u = inconclusive; x = no result shown.
SMILES,D2 ag-1,B2AR arrestin,D2 ag-2,D2 PAM-1,D2 PAM-2,D2 antagonist
C/C(=N/NC(=O)c1ccncc1)c1c[nH]c2ccccc12,n,n,n,n,n,48
Cc1cc(C(=O)NNC(=S)NC(C)c2ccccc2)c2ccccc2n1 (stereo not drawn),n,n,n,n,n,45
Cc1ccc(N2CC(C(=O)Nc3ccc4c(c3)OCO4)CC2=O)cc1C (stereo not drawn),n,n,n,n,31.4,n
COc1ccc(OC(C)=O)c(C2c3cc(OC)c(OC)cc3CCN2C(C)=O)c1 (stereo not drawn),n,n,n,n,n,n
CCCCCCc1ccc(N2C[C@H](Cc3ccccc3)[C@@H](CC(=O)Nc3ccccc3)C2=O)cc1,n,n,n,n,n,n
CC(=O)c1c(NCc2ccccc2)nc(=O)n(-c2ccccc2)c1C,n,n,n,n,n,40
CCCOC(=S)NC(=O)c1sc2ccccc2c1Cl,n,n,n,n,n,31
COc1ccc(NC(=O)Nc2cccc3c2O[C@H](CN(C)C(=O)NC2CCCCC2)[C@@H](C)CN([C@H](C)CO)C3=O)cc1,n,n,x,n,x,x
CCCCNc1nc2ccccc2n1CC(=O)N1CCc2ccccc2C1,n,n,n,n,n,53
O=C(COCc1cc(-c2ccc3c(c2)OCO3)on1)N1CCCCC1,n,n,n,n,n,78
COc1ccc(-c2ccccc2)cc1NC(=O)c1cccs1,n,n,n,n,n,n
Fc1cccc(Cc2noc(CN3CCC(c4ccncc4)CC3)n2)c1,n,n,n,n,n,53
Cc1cc(C(=O)O)c2ccccc2n1,n,n,n,n,n,n
COc1cc(C(=O)NCC(=O)N/N=C/c2ccc(-c3cccc([N+](=O)[O-])c3)o2)cc(OC)c1OC,n,n,n,n,n,50
O=C(CCc1nc2sc3c(c2c(=O)[nH]1)CCCC3)Nc1cccc(Cl)c1,n,n,n,u,n,n
O=C(Nc1nc2n(n1)C(c1ccc(Cl)cc1)CC(c1ccc(Cl)cc1)N2)c1ccco1 (stereo not drawn),n,n,n,n,n,32
Cc1cc2oc(C(=O)Nc3ccc(S(=O)(=O)Nc4nccs4)cc3)cc(=O)c2cc1Cl,n,n,n,n,n,34
S=C(NCCc1ccncc1)Nc1ccccc1,n,n,n,n,n,n
COc1cccc(CNC(=O)c2ccc(C3SCCS3)cc2)c1,n,n,n,n,n,n
Cc1ccc(S(=O)(=O)CCN2CCN(c3ccccc3)CC2)cc1,n,n,n,n,n,30.2
O=C(Nc1nc2ccc(S(=O)(=O)N3CCOCC3)cc2s1)c1cccs1,n,n,n,n,n,57
O=C(CSc1nnc(-c2ccccc2F)o1)Nc1ccccc1Cl,x,x,n,x,n,x
CCc1ccc(N(CC(=O)Nc2nc3ccc(C)cc3s2)S(=O)(=O)c2c(C)noc2C)cc1,n,n,n,n,n,n
Cc1ccc(NC(=O)Cc2nnc(SCC(=O)NC3CCCC3)n2C)cc1C,n,n,n,n,n,31
CCOC(=O)c1sc(NC(=O)C(CC)Sc2nnc3c4ccccc4n(CC)c3n2)nc1C (stereo not drawn),n,n,n,n,n,n
COCCCNC(=O)C12CCC(C)(C(=O)C1)C2(C)C (stereo not drawn),n,n,n,n,n,n
CCN(CC)S(=O)(=O)c1cccc(NC2=NCC(C)S2)c1 (stereo not drawn),n,n,n,n,n,n
COc1cccc(/C=N/NC(=O)c2ccoc2C)c1O,n,n,n,n,n,n
COc1ccc(OC)c2sc(NC(=O)C3CC3)nc12,n,n,n,n,n,64.9
COc1cccc(CN(Cc2ccccc2F)S(=O)(=O)c2ccc(S(=O)(=O)NCc3ccccc3)cc2)c1,n,n,n,n,n,43
